Measurements as given in PubChem BioAssay (NCI).
The panel holds about 79,000 compounds, 15% with a hit somewhere; the sample as a whole holds those more often. A number with no mark means an inactive call. The source made the active and inactive calls. No stated cut-off is given here; in the data, active means growth inhibition above about 70%; inactive means the rest.

What was measured:
[1] = NCI Yeast Anticancer Drug Screen. Data for the rad50 strain (AID 155);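 further: 0% = growth of vehicle-only cultures of the same strain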; settings: S. cerevisiae rad50 strain growth inhibition; at 50.0 µM; active compounds read high
In short: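 Relative growth inhibition (compound vs vehicle) was measured in yeast with a defined repair-gene alteration.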

[2] = NCI Yeast Anticancer Drug Screen. Data for the mec2-1 strain (AID 157); settings: S. cerevisiae mec2-1 strain, at 50.0 µM, active compounds read high
In short: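 Each compound was tested on mec2-1 yeast, a strain altered in DNA damage repair or cell cycle control. Growth inhibition is reported relative to vehicle.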

[3] = NCI Yeast Anticancer Drug Screen. Data for the sgs1 mgt1 strain (AID 161);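 further: 0% = growth of cultures given vehicle only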; settings: S. cerevisiae sgs1 mgt1 strain, at 50.0 µM, active compounds read high
In short: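 Mutant yeast exposed to compound; growth scored against vehicle-only wells.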

[4] = NCI Yeast Anticancer Drug Screen. Data for the cln2 rad14 strain (AID 165);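 further: 0% = growth equal to vehicle treated cultures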; settings: S. cerevisiae cln2 rad14 strain, at 50.0 µM, active compounds read high
In short: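 Test compounds were added to cln2 rad14 yeast cultures; inhibition of growth was then determined by comparison with vehicle treatment.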

[5] = NCI Yeast Anticancer Drug Screen. Data for the bub3 strain (AID 167); settings: S. cerevisiae bub3 mutant strain, at 50.0 µM, active compounds read high
In short: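 Screening used yeast with an engineered genetic alteration affecting cell cycle control. Compound-exposed cultures were compared with vehicle cultures, and reduced growth was taken as inhibition.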

[6] = NCI Yeast Anticancer Drug Screen. Data for the mlh1 rad18 strain (AID 175); settings: S. cerevisiae mlh1 rad18 strain growth inhibition; at 50.0 µM; active compounds read high
In short: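 Inhibition values reflect reduced growth of mutant yeast versus vehicle-treated controls following compound exposure; the mutations affect DNA damage repair.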

Compound | growth inhibition [1] | growth inhibition [2] | growth inhibition [3] | growth inhibition [4] | growth inhibition [5] | growth inhibition [6]
CC(=O)C(C(=O)C(=O)Nc1cc(Cl)c(Cl)cc1Cl)c1csc(N)n1 (centres undefined) | -14.7% | -9.2% | -1.85% | 7% | -2.5% | -10.6%
Clc1nc(Cl)c2ncn(C3CCCCO3)c2n1 (centres undefined) | 26.4% | 26.1% | 5.05% | 4.6% | 38.2% | 14.3%
CCCCC(CC)C1OCC(O)CO1 (centres undefined) | 8.8% | 3.3% | 2.55% | 5.1% | -13.2% | -14.3%
COc1cc(N=C(N)N=C(N)N)c2ncccc2c1 | -3.1% | -18.1% | -11.9% | -41% | -3.75% | -13.2%
COc1ncc(/C=C2\OC(=O)c3ccccc32)c(OC)n1 | 1.6% | -16.1% | 19.9% | 2.6% | 6.05% | 16.9%
O=[N+]([O-])c1cccc(OCC2CO2)c1 (centres undefined) | 9% | -23.8% | -0.75% | -13.2% | -2.1% | 34.5%
Cc1cc(C)n2nc3c4ccsc4ncc3c2n1 | -5.2% | -5.45% | -15.9% | 2.45% | 0.1% | -6.8%
CC(=O)OC12CC3CCC4C(CCC5(C)C(C(C)CCCC(C)C)CCC45)C3(C)CC1O2 (centres undefined) | 71% (active) | 48.4% | 69.8% | -1.2% | 14.3% | 42.2%
CCCCC1(CC)COC2(CCCC2)OC1 | 18.6% | 2.25% | -11.6% | 3.2% | -9.7% | 12.4%
O=C(OCCO)C1CC2CC1C1(C2)OCCO1 (centres undefined) | -2% | -13.2% | 13.9% | -12.1% | 42% | 0.5%
CCCCC(O)(c1ccccc1)c1ccccc1CN(C)C (centres undefined) | 1.7% | -3% | -0.65% | 6.15% | -2.05% | -4.8%
COC1=NO[C@@H]2C=CO[C@H]12 | -8.2% | -13.2% | -5.05% | -18.4% | 8.35% | 9.95%
c1ccc2c(c1)C(=Nc1ccc(N=C3c4ccccc4-c4ccccc43)cc1)c1ccccc1-2 | 1.8% | -0.55% | -5.7% | -1% | -27.4% | -20.6%
COc1ccc(-c2cc(-c3ccccc3)n(C3OC(COC(C)=O)C(OC(C)=O)C(OC(C)=O)C3OC(C)=O)c(=S)c2C#N)cc1 (centres undefined) | 5% | -11.8% | -8.6% | -25.4% | 26.5% | -5.2%
CC(=O)Nc1ccc(CCNC(=O)c2ccc3ccccc3c2O)cc1 | -21.8% | -33.1% | -15.2% | -6.35% | -11.8% | -13.4%
CCCC(=O)OCC(COC(=O)CCC)OC(=O)CCC | -26.8% | -8.35% | -17.4% | 24.6% | 4.9% | 7.1%
O=[N+]([O-])c1ccc(/C=N/C(/N=C/c2ccc([N+](=O)[O-])cc2)c2ccc([N+](=O)[O-])cc2)cc1 | 8.05% | -6.25% | 6.35% | 1.55% | -4.05% | 23.9%
Cc1[nH]c(=O)[nH]c(=O)c1C | 4.05% | -36.1% | 1.8% | 27.4% | -11.9% | 7.35%
O=C(O)CNC(=O)CNC(=O)CNC(=O)CNC(=O)CNC(=O)OCc1ccccc1 | 38.2% | -0.25% | 15.2% | 28.1% | -0.95% | 17.4%
